Data published in PubChem BioAssay AID1159580 (chemical genetic matrix, 2015).
In all, about 5,500 compounds went through this assay and about 2,000 (36%) were called active. Roughly 18% stayed inconclusive and do not appear here. Rule as the data show it: active = normalized growth mostly below about 0.91 (no sharp cut-off); inconclusive = no clear call, values can overlap the other calls; inactive = mostly above about 0.92. The list shows a part of the results.

Experiment: chemical genetic growth profiling, strain panel (AID 1159580);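 also: tested at 20 µM; growth read once vehicle control cultures reached saturation at 30 °C; 1 = growth at the plate median or of vehicle wells; lower values mean less growth of the strain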
Details: growth OD

Measured: normalized growth

CN(C)C1C(=O)C(C(N)=O)=C(O)C2(O)C(=O)C3=C(O)c4c(O)ccc(Cl)c4C(C)(O)C3CC12 (stereo unspecified)
inactive: S. cerevisiae deletion strains, locus YAL013W, strain DEP1, stronger effect = lower value 1 | S. cerevisiae deletion strains, locus YBR021W, strain FUR4, stronger effect = lower value 0.979 | S. cerevisiae deletion strains, locus YBR229C, strain ROT2, stronger effect = lower value 0.991 | S. cerevisiae deletion strains, locus YCL029C, strain bik1, stronger effect = lower value 0.975 | S. cerevisiae deletion strains, locus YDL035C, strain GPR1, stronger effect = lower value 1.01 | S. cerevisiae deletion strains, locus YDL074C, strain BRE1, stronger effect = lower value 1.06 | S. cerevisiae deletion strains, locus YDL101C, strain DUN1, stronger effect = lower value 0.995 | S. cerevisiae deletion strains, locus YDL134C, strain PPH21, stronger effect = lower value 0.992 | S. cerevisiae deletion strains, locus YDL185W, strain tfp1, stronger effect = lower value 0.993 | S. cerevisiae deletion strains, locus YDL192W, strain arf1, stronger effect = lower value 0.99 | S. cerevisiae deletion strains, locus YDR101C, strain arx1, stronger effect = lower value 0.997 | S. cerevisiae deletion strains, locus YDR150W, strain NUM1, stronger effect = lower value 0.992 | S. cerevisiae deletion strains, locus YDR162C, strain NBP2, stronger effect = lower value 1.01 | S. cerevisiae deletion strains, locus YDR318W, strain mcm21, stronger effect = lower value 0.99 | S. cerevisiae deletion strains, locus YDR388W, stronger effect = lower value 0.991 | S. cerevisiae deletion strains, locus YDR502C, strain sam2, stronger effect = lower value 0.993 | S. cerevisiae deletion strains, locus YEL061C, strain CIN8, stronger effect = lower value 0.999 | S. cerevisiae deletion strains, locus YER110C, stronger effect = lower value 0.984 | S. cerevisiae deletion strains, locus YER155C, strain BEM2, stronger effect = lower value 0.997 | S. cerevisiae deletion strains, locus YER167W, strain BCK2, stronger effect = lower value 0.988 | S. cerevisiae deletion strains, locus YGL078C, strain dbp3, stronger effect = lower value 0.99 | S. cerevisiae deletion strains, locus YGL086W, strain mad1, stronger effect = lower value 0.982 | S. cerevisiae deletion strains, locus YGL248W, strain PDE1, stronger effect = lower value 0.985 | S. cerevisiae deletion strains, locus YGR078C, strain PAC10, stronger effect = lower value 1.02 | S. cerevisiae deletion strains, locus YGR135W, strain pre9, stronger effect = lower value 1.01 | S. cerevisiae deletion strains, locus YGR229C, strain SMI1, stronger effect = lower value 1.04 | S. cerevisiae deletion strains, locus YGR252W, strain gcn5, stronger effect = lower value 0.948 | S. cerevisiae deletion strains, locus YHR030C, strain SLT2, stronger effect = lower value 0.99 | S. cerevisiae deletion strains, locus YHR079C, strain IRE1 (second series), stronger effect = lower value 0.979 | S. cerevisiae deletion strains, locus YHR094C, strain hxt1, stronger effect = lower value 0.991 | S. cerevisiae deletion strains, locus YHR129C, strain ARP1, stronger effect = lower value 0.994 | S. cerevisiae deletion strains, locus YHR200W, strain rpn10, stronger effect = lower value 0.98 | S. cerevisiae deletion strains, locus YIL066C, strain RNR3, stronger effect = lower value 0.993 | S. cerevisiae deletion strains, locus YIL073C, strain SPO22, stronger effect = lower value 0.96 | S. cerevisiae deletion strains, locus YIL125W, strain kgd1, stronger effect = lower value 1 | S. cerevisiae deletion strains, locus YIR030C, strain dcg1, stronger effect = lower value 0.986 | S. cerevisiae deletion strains, locus YJL095W, strain BCK1, stronger effect = lower value 1.03 | S. cerevisiae deletion strains, locus YJL134W, strain LCB3, stronger effect = lower value 0.991 | S. cerevisiae deletion strains, locus YJL168C, strain set2, stronger effect = lower value 0.991 | S. cerevisiae deletion strains, locus YJL187C, strain SWE1 (second series), stronger effect = lower value 0.996 | S. cerevisiae deletion strains, locus YJR043C, strain POL32, stronger effect = lower value 0.984 | S. cerevisiae deletion strains, locus YJR075W, strain HOC1, stronger effect = lower value 1.01 | S. cerevisiae deletion strains, locus YKL009W, strain mrt4, stronger effect = lower value 0.964 | S. cerevisiae deletion strains, locus YKL068W, stronger effect = lower value 0.996 | S. cerevisiae deletion strains, locus YKL085W, strain MDH1 (second series), stronger effect = lower value 0.984 | S. cerevisiae deletion strains, locus YKL085W, strain MDH1, stronger effect = lower value 0.984 | S. cerevisiae deletion strains, locus YKL190W, strain CNB1, stronger effect = lower value 1 | S. cerevisiae deletion strains, locus YKR001C, strain vps1, stronger effect = lower value 0.985 | S. cerevisiae deletion strains, locus YLR039C, strain RIC1, stronger effect = lower value 0.964 | S. cerevisiae deletion strains, locus YLR058C, strain SHM2, stronger effect = lower value 0.991 | S. cerevisiae deletion strains, locus YLR102C, strain apc9, stronger effect = lower value 0.985 | S. cerevisiae deletion strains, locus YLR262C, strain YPT6, stronger effect = lower value 0.985 | S. cerevisiae deletion strains, locus YLR268W, strain sec22, stronger effect = lower value 0.999 | S. cerevisiae deletion strains, locus YLR330W, strain CHS5, stronger effect = lower value 0.991 | S. cerevisiae deletion strains, locus YLR342W, strain FKS1 (second series), stronger effect = lower value 0.932 | S. cerevisiae deletion strains, locus YLR371W, strain rom2, stronger effect = lower value 0.979 | S. cerevisiae deletion strains, locus YLR418C, strain cdc73, stronger effect = lower value 1.02 | S. cerevisiae deletion strains, locus YML016C, strain PPZ1, stronger effect = lower value 0.986 | S. cerevisiae deletion strains, locus YML032C, strain rad52, stronger effect = lower value 0.98 | S. cerevisiae deletion strains, locus YML124C, strain tub3, stronger effect = lower value 0.989 | S. cerevisiae deletion strains, locus YMR078C, strain ctf18, stronger effect = lower value 0.983 | S. cerevisiae deletion strains, locus YMR223W, strain ubp8, stronger effect = lower value 0.97 | S. cerevisiae deletion strains, locus YMR263W, strain SAP30, stronger effect = lower value 1.02 | S. cerevisiae deletion strains, locus YMR307W, strain GAS1, stronger effect = lower value 0.937 | S. cerevisiae deletion strains, locus YNL067W, strain RPL9B, stronger effect = lower value 1.03 | S. cerevisiae deletion strains, locus YNL128W, strain TEP1, stronger effect = lower value 1.02 | S. cerevisiae deletion strains, locus YNL153C, strain GIM3, stronger effect = lower value 1.01 | S. cerevisiae deletion strains, locus YNL233W, strain BNI4, stronger effect = lower value 0.999 | S. cerevisiae deletion strains, locus YNL250W, strain rad50, stronger effect = lower value 1 | S. cerevisiae deletion strains, locus YNL271C, strain bni1, stronger effect = lower value 0.998 | S. cerevisiae deletion strains, locus YNL298W, strain CLA4, stronger effect = lower value 0.994 | S. cerevisiae deletion strains, locus YNL307C, strain MCK1, stronger effect = lower value 0.976 | S. cerevisiae deletion strains, locus YNL322C, strain KRE1, stronger effect = lower value 1 | S. cerevisiae deletion strains, locus YNR052C, strain pop2, stronger effect = lower value 0.974 | S. cerevisiae deletion strains, locus YOL006C, strain TOP1, stronger effect = lower value 1.09 | S. cerevisiae deletion strains, locus YOL012C, strain htz1 0.811 | S. cerevisiae deletion strains, locus YOL147C, strain pex11, stronger effect = lower value 0.992 | S. cerevisiae deletion strains, locus YOR061W, strain CKA2, stronger effect = lower value 0.997 | S. cerevisiae deletion strains, locus YOR069W, strain VPS5, stronger effect = lower value 0.993 | S. cerevisiae deletion strains, locus YOR136W, strain idh2, stronger effect = lower value 0.992 | S. cerevisiae deletion strains, locus YOR144C, strain elg1, stronger effect = lower value 0.985 | S. cerevisiae deletion strains, locus YOR184W, strain ser1, stronger effect = lower value 0.973 | S. cerevisiae deletion strains, locus YOR316C, strain cot1, stronger effect = lower value 0.971 | S. cerevisiae deletion strains, locus YPL055C, strain LGE1, stronger effect = lower value 1.04 | S. cerevisiae deletion strains, locus YPL241C, strain CIN2, stronger effect = lower value 0.997 | S. cerevisiae deletion strains, locus YPR119W, strain clb2, stronger effect = lower value 0.998 | S. cerevisiae deletion strains, locus YPR141C, strain kar3, stronger effect = lower value 1 | S. cerevisiae deletion strains, locus YPR163C, strain tif3, stronger effect = lower value 0.991 | S. cerevisiae deletion strains, locus YPR167C, strain met16, stronger effect = lower value 0.992 | S. cerevisiae deletion strains, strain wtn01, stronger effect = lower value 0.988 | S. cerevisiae strains, strain wild type, stronger effect = lower value 1
